FLuc inh = blocks purified firefly luciferase enzyme activity; purified P. pyralis luciferase, luminescence, biochemical; Potency, µM (highest dose often 115 µM), hits mostly inhibitors; 76,000 tested, 2.5% active; further: nearly all actives have a fitted effect of over 65% in size
Target sequence (P08659 whole entry, looked up): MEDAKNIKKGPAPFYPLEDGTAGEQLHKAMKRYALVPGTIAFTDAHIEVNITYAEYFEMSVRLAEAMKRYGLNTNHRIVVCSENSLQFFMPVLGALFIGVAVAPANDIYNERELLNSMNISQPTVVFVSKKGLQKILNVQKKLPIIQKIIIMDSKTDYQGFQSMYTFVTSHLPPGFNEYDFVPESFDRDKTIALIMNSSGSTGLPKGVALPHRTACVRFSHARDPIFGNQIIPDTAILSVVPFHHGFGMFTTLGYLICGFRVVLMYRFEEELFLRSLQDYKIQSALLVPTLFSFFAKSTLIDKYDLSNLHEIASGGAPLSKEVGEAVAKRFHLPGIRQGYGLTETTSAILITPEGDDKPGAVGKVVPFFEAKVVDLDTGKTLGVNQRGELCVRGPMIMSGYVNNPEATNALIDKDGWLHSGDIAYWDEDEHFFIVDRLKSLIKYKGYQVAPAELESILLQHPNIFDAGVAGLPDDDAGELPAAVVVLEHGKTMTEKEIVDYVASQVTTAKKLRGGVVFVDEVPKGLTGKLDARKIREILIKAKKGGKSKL
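Purified 10nM P. pyralis luciferase with 10uM D-luciferin and 10uM ATP in 50mM Tris acetate pH 7.5, 10mM Mg acetate, 0.01% Tween-20, 0.05% BSA. qHTS titration; luminescence read by CCD imager.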
GPT2 inh = inhibitors of human GPT2 alanine aminotransferase. Potency, µM (titrated, usually from 57.7 µM), for the others: top-dose activity change, negative = inhibition, usual class: inhibitors. 100,000 tested, 0.25% active. Recombinant GPT2, coupled pyruvate oxidase/HRP Amplex Red fluorescence; further: nearly all actives have a fitted effect of over 60% in size
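Recombinant GPT2 (10ng/uL) with 250uM a-KG and 2mM L-alanine, 30 min at room temperature, in HEPES pH 7.5 buffer. Pyruvate detected by pyruvate oxidase/HRP/Amplex Red fluorescence after 30 min in the dark; AOA (50uM) as positive control.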
NIH3T3 tox = kills NIH 3T3 cells; NIH 3T3 viability, CellTiter-Glo ATP luminescence, 48-72 h; 94,000 tested, 4.3% active; Potency, µM (doses to about 96.7 µM), for the others: at the top dose activity change, negative = cytotoxicity, most hits filed as inhibitors; AID 1345082; further: nearly all actives have a fitted effect of over 55% in size
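First NIH 3T3 cells are plated at 400 cells/well; next compound is pinned in; then plates incubate 48 or 72 hr at 37 °C; finally CellTiter-Glo is added and luminescence read after 10 min.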
HEK293 tox = HEK 293 cell cytotoxicity; AID 1345083; HEK 293 viability, ATP luminescence (CellTiter-Glo), 48-72 h; Potency, µM (highest dose often 115 µM), without a hit: at the top dose activity change, negative = cytotoxicity, most hits filed as inhibitors; 94,000 tested, 6.6% active; further: nearly all actives have a fitted effect of over 60% in size
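Read-out: CellTiter-Glo ATP luminescence. Cells: HEK 293, 250 cells/well. Exposure: 48 or 72 hr, 37 degree Celsius.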
NPR1 antag = antagonists of human natriuretic peptide receptor Npr1. HEK293 hNpr1 GloSensor cGMP, ANP-stimulated luminescence. Potency, µM (highest dose often 46.3 µM), for inactives: at the top dose activity change, negative = inhibition, hits mostly inhibitors. 76,000 tested, 1.6% active; calls by dose curve; further: nearly all actives have a fitted effect of over 60% in size
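Compound pre-incubated 30 min at room temperature on GloSensor-loaded HEK293 cells stably carrying hNpr1 and the pGS-40F cGMP biosensor. Stimulation uses hNppA at 0.1 nM final; luminescence is taken at baseline and 20 min post-agonist.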
* hit, by the source's call; i = inactive; ? = inconclusive; · = not tested or not shown; ! = a repeat was not active; [ ] = another dose, or the depositor's remark. An excerpt weighted towards active compounds, which were near 10% of everything screened. Unless noted, the call rests on the fitted dose curve; in most records, active means well fitted curve in the direction sought with a large enough effect; inconclusive means small, poorly fitted or top-dose-only effect, or another doubt; inactive means no such curve, though single readings can be large; an effect the other way counts as inactive or inconclusive. On the % scale 0 is the no-effect control and ±100 the full control effect; potency means the concentration at half of the fitted maximal effect.

SMILES | FLuc inh | GPT2 inh | NIH3T3 tox | HEK293 tox | NPR1 antag
CN(C)C(=O)c1ccc(-c2cc3c(cn2)CN(CCc2ccccc2)CCN3)cc1 | i | i | ? | ? | -14%[70.6 µM]
CC1=C[C@@H](CNS(C)(=O)=O)[C@H](C(C)C)C[C@H]1Cc1nc2ccc(F)cc2[nH]1 | i | 3%[88.5 µM] | ? | 89µM* | ?
CCCn1nccc1C(=O)N1CCCC(CCc2cccc(C(F)(F)F)c2)C1 (configuration not stated) | i | 2% | ? | 25µM* | ?
Oc1ccccc1CN1CCNc2cnc(Oc3ccccc3)cc2C1 | i | i | ? | 79µM* | ?
Cc1ccc(-c2nccn3cc(C(=O)NCC(C)C)nc23)cc1 | i | -13% | ? | 40µM* | -8%
Cc1ccc(C(=O)N2CCN(c3nccc(Nc4ccccc4F)n3)CC2)cc1 | · | i | ? | 45µM*! | ·
OC[C@@H]1CN(Cc2ccoc2)C[C@H]1c1nc(-c2ccncc2)no1 | ? | 1% | -18% | ? | 2%
Cc1ccc(S(=O)(=O)N2CCCC(Cn3c(C4CC4)nc4cccnc43)C2)c(C)c1 (configuration not stated) | i | i | ? | 35µM* | -24%
Cc1ccccc1N1CCN(C(=O)c2ccc3c(c2)N(C)C2CCCCCN2C3=O)CC1 (configuration not stated) | i | i | ? | 45µM* | 0%
CN(CC(=O)N1CCC(CCOc2ccc(F)cc2)C1)S(=O)(=O)c1cccs1 (configuration not stated) | i | ? | ? | 50µM* | ?
Cc1cc(C)cc(-c2ccc(CN3CCCC(NC(=O)C4CC4)C3)cc2)c1 (configuration not stated) | · | i | -15% | -18% | ·
Cc1ccc(-c2cc3c(ccn3C(C)C)c(C(=O)NCc3c(C)cc(C)[nH]c3=O)n2)cn1 | ? | i | 79µM* | ? | 1%[70.6 µM]
Cc1ccc(CN2CCC(N3C(=O)c4c(c(C)nn4-c4ccccc4)C3C3CC3)CC2)cc1 (configuration not stated) | · | · | -4% | i | ·
COCCNc1ccc2nnc(-c3ccccn3)n2n1 | i | -8%[88.5 µM] | ? | 0%[230 µM] | 3%[70.6 µM]
CCc1noc(-c2ccn3c(CNC(=O)Cc4cccc(OC)c4)nnc3c2)n1 | i | 3% | i | ? | 0%
O=C(c1nc(-c2ccc(Cl)cc2)c2cnccn12)N1CCOCC1 | i | i | -25%[138 µM] | ? | 20%[70.6 µM]
Cc1ccc(NC(=O)Nc2ccc(C)n(CC(=O)NC3CCCCC3)c2=O)cc1 | 0.4µM* | -16% | ? | ? | ?
O=C(O)CCn1ncc2cc(OCC3CCN(C(=O)COc4ccccc4)CC3)ccc21 | i | 4%[88.5 µM] | 28µM* | 4%[172 µM] | 1%[70.6 µM]
Cc1cccc(CN2CCCC3(CCN(c4cc(C)c5ccccc5n4)C3)C2=O)c1 (configuration not stated) | i | -10% | ? | 35µM* | -29%
CN(CC(=O)N1CCCn2nc(-c3cccc(C(F)(F)F)c3)cc2C1)S(=O)(=O)c1ccc2c(c1)oc(=O)n2C | · | 5% | ? | 32µM* | ·
O=C(NC1CCCCC1)C1CCc2nnc(C3CCN([S+](=O)([O-])c4ccccc4Cl)CC3)n21 (configuration not stated) | · | i | -19% | -1% | ·
COc1ccc2nc([C@H]3CCN(C4CCCCC4)C3)[nH]c2c1 | 14µM* | -1%[88.5 µM] | ? | ? | ?
COCc1ccc2c(c1)c(OC(C)(C)C(=O)Nc1ccc(OC)cc1)nn2Cc1cccnc1 | i | -5% | ? | -6% | 5%
COc1ccc(OC)c(CN2CCNc3cc(Nc4ccccc4)ncc3C2)c1 | 22µM* | i | 35µM* | ? | -27%[70.6 µM]
C#CCNC(=O)[C@@H]1Cc2cn(CC#CC)c3cccc(c23)[C@H](CC(C)C)N1 | i | -11%[88.5 µM] | ? | ? | -2%[70.6 µM]
SMILES | FLuc inh | GPT2 inh | NIH3T3 tox | HEK293 tox | NPR1 antag
CNC(=O)CCn1ncc2cc(OC3CCc4cccc(-c5ccncc5)c43)ccc21 (configuration not stated) | i | 1%[88.5 µM] | ? | 100µM* | 3%[70.6 µM]
C=CCn1cc2c3c(cccc31)[C@H](CC(C)C)N[C@H](C(=O)NC1CCC1)C2 | i | -16%[88.5 µM] | ? | 63µM* | -5%[70.6 µM]
O=C(c1ccc(C(F)(F)F)cc1)N1CCN(C(=O)c2nc3cccnc3n(Cc3ccccc3)c2=O)CC1 | · | i | ? | ? | ·
Cc1nn(-c2ccccc2)c2c1C(C(C)C)N(C1CCCN(C(=O)Cc3cccc(Cl)c3)C1)C2=O (configuration not stated) | · | · | ? | 28µM* | ·
COc1cccc(-c2ccnc(-c3nnc(C)n3Cc3ccccc3)c2)c1 | i | -18%[88.5 µM] | 79µM* | ? | -2%[70.6 µM]
O=C(Nc1ccc(Cl)cc1)N1CCC2(C1)C(=O)N(CCc1ccccc1)c1ccccc12 (configuration not stated) | i | 2% | ? | 32µM*! | -11%
Cc1cccc(OCC(=O)N2CCC(n3cc(-c4nc(C5CC5)no4)nn3)C2)c1 (configuration not stated) | i | -4% | -30% | -26% | 1%
COCCc1noc(C2CN(C(=O)CCC3CCCC3)C2)n1 | · | 3% | ? | -6% | ·
Clc1ccc(Nc2cnc3ccc(-c4ccccc4)nn23)nc1 | i | i | ? | ? | ?
CCNC(=O)Cc1c[nH]c2ncc(-c3cccnc3OC)cc12 | i | i | 89µM* | -38%[172 µM] | -15%[70.6 µM]
O=C(NCc1cccs1)C1CCCN(c2ccnc3ccnn23)C1 (configuration not stated) | · | ? | ? | 89µM* | ·
O=C(NCc1ccccc1F)c1ccc2nc(-c3cccnc3Cl)oc2c1 | · | -9%[88.5 µM] | ? | 100µM* | ·
CCN(C(=O)Cn1cccc1-c1nc(-c2ccc(OC)c(F)c2)no1)c1ccccc1 | i | -3% | ? | 45µM* | -3%
O=C(O)CCn1ncc2cc(OCC3CCN(C(=O)C4CCCC4)CC3)ccc21 | ? | 2%[88.5 µM] | ? | 3%[172 µM] | 1%[70.6 µM]
O=C(NC1CC1)C1CCCN1C(=O)c1cccc(-c2ccccn2)c1 (configuration not stated) | · | -17%[88.5 µM] | -17%[138 µM] | -13%[172 µM] | ·
Cc1noc(C)c1[S+](=O)([O-])NC1CCCN(CCn2nc3n(c2=O)CCCC3)C1 (configuration not stated) | · | · | -15% | 1% | ·
CCNc1cc(N2CCC(CCC(=O)Nc3cccc(OC)c3)CC2)ncn1 | ? | 3% | -15% | ? | ?
O=C(NCCc1ccccn1)C1c2ccccc2C(=O)N(C2CCCCC2)C12CCCCC2 (configuration not stated) | i | -23% | ? | 45µM* | -11%
O=C(c1ccc(Br)o1)N1CCCN(c2cc(-c3ccc(Cl)cc3)[nH]n2)CC1 | i | -22% | 40µM* | ? | ?
O=C(Cc1cccnc1)N1CCN(c2ccc3nnc(C4CC4)n3n2)CC1 | · | · | -13% | 1% | ·
O=C(c1ccc(Cl)s1)N1CCC2(CC1)CN(c1ccncn1)CC2CO (configuration not stated) | i | i | ? | 50µM* | ?
COc1ncccc1-c1cnc2[nH]cc(CC(=O)Nc3ccccc3)c2c1 | i | -13%[88.5 µM] | 40µM* | ? | ?

Compound activity (PubChem BioAssay)
